# Assay results from PubChem BioAssay AID743421 (Vanderbilt Specialized Chemistry Center, 2014).
# Target: Metabotropic glutamate receptor 6 (Homo sapiens) (UniProt O15303)
# Assay: off-target activity check on mGlu6 receptor – cell-based, GIRK thallium flux, agonist curve fold shift, selectivity assay for mGlu8/mGlu7 PAM project, profiling panel (AID 743421)
# Conditions: mGlu6/GIRK cells, thallium flux (Fluo Zn); agonist CRC fold shift; at 10 µM; stronger effect = higher value
# Metabotropic glutamate receptor 6 (Homo sapiens), sequence (O15303 whole entry, looked up): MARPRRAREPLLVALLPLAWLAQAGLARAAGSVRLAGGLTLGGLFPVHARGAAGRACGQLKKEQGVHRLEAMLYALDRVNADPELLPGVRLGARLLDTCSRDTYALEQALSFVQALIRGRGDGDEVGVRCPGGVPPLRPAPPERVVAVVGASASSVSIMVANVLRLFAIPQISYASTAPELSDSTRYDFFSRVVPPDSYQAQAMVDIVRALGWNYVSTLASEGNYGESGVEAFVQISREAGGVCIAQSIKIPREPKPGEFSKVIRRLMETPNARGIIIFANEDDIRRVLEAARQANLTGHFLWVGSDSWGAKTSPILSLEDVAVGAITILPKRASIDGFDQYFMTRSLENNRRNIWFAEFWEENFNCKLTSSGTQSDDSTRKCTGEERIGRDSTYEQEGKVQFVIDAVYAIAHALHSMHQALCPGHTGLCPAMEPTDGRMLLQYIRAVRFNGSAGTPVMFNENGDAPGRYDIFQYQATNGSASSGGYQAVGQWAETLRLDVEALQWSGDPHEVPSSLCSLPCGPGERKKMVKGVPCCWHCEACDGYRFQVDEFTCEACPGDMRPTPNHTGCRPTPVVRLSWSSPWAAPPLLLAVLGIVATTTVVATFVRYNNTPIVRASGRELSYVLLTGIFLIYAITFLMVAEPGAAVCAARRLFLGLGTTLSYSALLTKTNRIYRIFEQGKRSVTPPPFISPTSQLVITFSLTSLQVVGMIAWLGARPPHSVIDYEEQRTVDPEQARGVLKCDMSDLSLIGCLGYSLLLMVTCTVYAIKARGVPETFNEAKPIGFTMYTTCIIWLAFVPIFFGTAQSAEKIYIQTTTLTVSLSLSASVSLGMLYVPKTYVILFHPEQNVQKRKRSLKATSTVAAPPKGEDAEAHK
compound,measurement,value
COC(=O)c1ccc(-n2c(C)cc(C(=O)CSc3ccc(NC(C)=O)cc3)c2C)cc1,fold shift,2.59
